Screening data: PubChem, Paczesny and Yang Labs, IUPUI and University of Michigan
The entries come from a sample that favours hits as a whole.
ST2 IL33 inh = IL1RL1 inhibition | Q01638 | AlphaLISA ST2-Fc/biotin-IL-33 interaction, 1 h | inhibition, % for hits at 17 µM | 78,000 compounds, 2.3% hits | AID 1259354; in the data active = inhibition above about 30%
Target sequence (Q01638 whole entry, looked up): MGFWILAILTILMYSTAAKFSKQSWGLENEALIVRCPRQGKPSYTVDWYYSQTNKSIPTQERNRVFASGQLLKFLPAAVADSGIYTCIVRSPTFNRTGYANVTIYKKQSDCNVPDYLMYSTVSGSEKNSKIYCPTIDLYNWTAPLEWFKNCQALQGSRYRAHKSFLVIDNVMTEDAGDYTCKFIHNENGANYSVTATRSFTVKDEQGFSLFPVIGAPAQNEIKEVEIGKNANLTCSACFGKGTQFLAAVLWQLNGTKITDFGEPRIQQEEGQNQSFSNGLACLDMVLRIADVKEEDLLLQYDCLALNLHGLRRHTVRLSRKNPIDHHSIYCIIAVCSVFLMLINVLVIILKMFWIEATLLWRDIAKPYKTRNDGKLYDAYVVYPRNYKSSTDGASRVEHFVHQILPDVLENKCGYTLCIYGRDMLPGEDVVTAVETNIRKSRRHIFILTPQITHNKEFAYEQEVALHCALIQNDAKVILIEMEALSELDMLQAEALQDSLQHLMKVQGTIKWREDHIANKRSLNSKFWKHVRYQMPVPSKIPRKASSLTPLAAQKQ
Numbers without * were called inactive; i = inactive; ! = a repeat was not active.

SMILES	ST2 IL33 inh
CCC(=O)Nc1ccccc1Oc1c(F)c(F)c(Oc2ccccc2NC(=O)CC)c(F)c1F	i
Cc1cccc(-c2cccc(NC(=O)C3CCCN(C(=O)c4cnsn4)C3)c2)c1 (centres undefined)	i
Cc1ccc(NC(=O)N2Cc3[nH]cnc3C[C@H]2c2nc(-c3ccc4ccccc4c3)no2)cc1	i
COc1ccc2nc(N=C(N)N)nc(C)c2c1	i
Cc1ccc(/C=c2\sc3nc(-c4ccc(OC(C)C)cc4)nn3c2=O)o1	i
Cc1cn(CC(=O)N2CCOC(CCCc3ccccc3)C2)c(=O)[nH]c1=O (centres undefined)	i
O=C(COC(=O)c1ccccc1O)c1ccc(Br)cc1	90.0%*
CCc1ccc(CN2C(=O)CCC2(C)C(=O)NC2CCCC(C)C2C)cc1 (centres undefined)	i
COc1cc(/C=C2\C(=O)N(c3ccccc3)N=C2C)ccc1OCc1ccc(F)cc1	i
COc1ccc(C(=O)OCc2nc3ccccc3s2)cc1OC	i
CCN1/C(=C\C(=O)c2cccc([N+](=O)[O-])c2)Sc2ccccc21	i
COc1ccccc1/C=C1\N=C(c2cccc([N+](=O)[O-])c2)OC1=O	i
O=C(NCCc1nc2ccccc2n1Cc1ccccc1F)c1cccs1	i
OCCn1c(-c2ccc3c(c2)OCCO3)nc2ccccc21	i
COc1ccc(S(=O)(=O)Nc2ccc(-c3csc(C)n3)cc2)cc1	i
CCOC(=O)c1c(-c2ccccc2)oc2ccc(OC)cc12	i
COc1cc([N+](=O)[O-])ccc1NC(=O)C(c1ccccc1)c1ccccc1	i
O=C1OC(c2ccccc2)OC(=O)C1=Cc1ccc(-c2cccc(C(=O)O)c2)o1 (centres undefined)	i
CC(C)CNc1nc(-c2ccc([N+](=O)[O-])cc2)nc2ccccc12	i
Cc1c(C(=O)Nc2ccccc2[N+](=O)[O-])csc1-c1ccccc1	35.0%*
COc1ccc(NS(=O)(=O)c2ccccc2)cc1	i
CCOc1ccc(C2CC(c3cccc(Br)c3)n3nc(N)nc3N2)cc1 (centres undefined)	i
COc1ccc(C)cc1NC(=O)c1cncc(Br)c1	i
Cc1nn(Cc2c(Cl)cccc2Cl)c(C)c1NC(=O)CCCn1nc([N+](=O)[O-])cc1C	i
Clc1ccccc1CO/N=C1/CCCc2nonc21	i
SMILES	ST2 IL33 inh
O=C(CCCN1C(=O)c2ccccc2C1=O)NC12C[C@@H]3C[C@@H](CC(O)(C3)C1)C2	i
O=C1CC(Sc2ccccn2)C(=O)N1c1ccc(Br)cc1 (centres undefined)	40.0%*
Cc1nc2ccccc2c2c1C(=O)N(c1ccccc1)C2=O	i
CCSc1nnc(NC(=O)CSc2nc3c(c(=O)n2-c2ccc(C)cc2)SCC3)s1	i
COc1ccc(NC(=S)N[C@H]2C[C@H]3C(=O)NC[C@@H](CCC(=O)NC4CC4)N3C2)cc1	i
CN1C[C@@H](NS(=O)(=O)c2ccc(Cl)cc2)C[C@H]1c1nc(-c2ccccc2)no1	i
CS(=O)CCC(C(=O)O)N1C(=O)c2ccccc2C1=O (centres undefined)	38.0%*!
COc1ccccc1NC(=O)Nc1cccc2cccnc12	i
COc1ccc(Cl)cc1N1C(=O)C2CCCN2C1c1cc(OC)c(OC)c(OC)c1 (centres undefined)	i
O=C(Cn1cnc2c(cnn2-c2ccccc2)c1=O)Nc1ccc(Cl)cc1	i
O=C1COc2ccc(S(=O)(=O)N3CCCC3c3ccccn3)cc2N1 (centres undefined)	i
Cc1csc2ncc(C(=O)Nc3cccc(F)c3)c(=O)n12	i
COc1ccc(S(=O)(=O)Nc2cc(C(C)C)c(O)c(C(C)C)c2)cc1	i
Cc1ccc(Cn2c(SCC(C)O)nc3c2c(=O)n(C)c(=O)n3C)cc1 (centres undefined)	i
CC1=NN(c2ccc(Cl)c(C(=O)O)c2)C(=O)/C1=C\c1ccc(Br)cc1	i
CCCCOc1ccc(C(=O)Nc2c3c(nn2-c2cccc(Cl)c2)CS(=O)C3)cc1 (centres undefined)	i
Cc1ccc(NC(=O)CN2CC(C(=O)O)CC2=O)c(F)c1 (centres undefined)	i
COc1ccc(CNC(=O)C2=C(C)C(=O)OC23CCN(S(=O)(=O)c2cccs2)CC3)cc1	i
COc1ccc([N+](=O)[O-])cc1-n1cccc1	39.0%*
COCCNC(=O)[C@@H](C)[C@@H]1CC[C@@]2(C)CC[C@H](NC(=O)C3CC3)[C@@H](C)[C@@H]2[C@H]1O	i
O=C(Nc1cccc(Cl)c1)c1ccc(C(F)(F)F)cc1	i
CCOC(=O)C1(CCc2ccccc2)CCNCC1	i
Cc1nc(CC(=O)N2CCc3c(cnc(C)c3CNC(=O)/C=C/c3cccs3)C2)cs1	30.0%*
CNC(=O)CCN(C)Cc1cc2n(n1)CCNC2	i
O=c1[nH]nc(Cc2ccccc2)c2ccccc12	i
Cc1ccc(-n2cnc3sc4c(c3c2=O)CCCC4)cc1	i
CCc1ccc(C(=O)c2c[nH]c3ccc(C)cc3c2=O)cc1	i
O=C(O)c1cccc2c1NC(c1ccc(F)cc1)C1CC=CC21 (centres undefined)	50.0%*
